# Experimental data reported in PubChem BioAssay.
# Calls of active or inactive are those of the source. The rule behind the calls is not given here.
# System: Aerobactin synthetase IucA (Klebsiella pneumoniae, hypervirulent)
# Experiment: biochemical IucA inhibition screen of LOPAC library by absorbance (AID 1346212);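 note: 100% = no compound wells and 0% = no enzyme wells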
# Conditions: IucA enzyme assay, absorbance (OD) readout; active compounds read low;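 tested at 8 µM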
row,SMILES,remaining activity
1,NOCC(=O)O,124% (inactive)
2,NC(=O)C(=O)O,121% (inactive)
3,OC[C@H]1O[C@@H](n2cnc3c(NC4CCCCC4)ncnc32)[C@H](O)[C@@H]1O,93.2% (inactive)
4,C[C@H](NCCc1ccc(O)cc1)[C@H](O)c1ccc(O)cc1,94.5% (inactive)
5,CC(N)(Cc1ccc(O)cc1)C(=O)O (centres undefined),106% (inactive)
6,Cc1cccc(/C=C/c2ccccc2)n1,81% (inactive)
7,C#CCN(C)CCCOc1ccc(Cl)cc1Cl,122% (inactive)
8,CC(/C=C/c1cccc(Oc2ccc(F)cc2)c1)N(O)C(N)=O (centres undefined),99.1% (inactive)
9,C[N+](C)(C)CCOC(=O)CCC(=O)OCC[N+](C)(C)C,123% (inactive)
10,Nc1ncnc2c1ncn2[C@@H]1O[C@H](COP(=O)(O)OP(=O)(O)OP(=O)(O)OP(=O)(O)OC[C@@H]2O[C@H](n3cnc4c(N)ncnc43)C(O)[C@@H]2O)[C@H](O)C1O (some centres undefined),91.8% (inactive)
11,CC(=O)OCC(=O)[C@@]1(O)CC[C@H]2[C@@H]3CCC4=CC(=O)CC[C@]4(C)[C@H]3C(=O)C[C@@]21C,102% (inactive)
12,C[C@@H]1[C@@H]2Cc3ccc(O)cc3[C@@]1(C)CCN2CC1CC1,103% (inactive)
13,NCCNC(=O)c1ccc(Cl)cc1,88.1% (inactive)
14,COC(=O)Nc1nc2ccc(C(=O)c3cccs3)cc2[nH]1,117% (inactive)
15,CCc1cccc(N(C)C(N)=Nc2cccc3ccccc23)c1,96.2% (inactive)
16,S=C(S)OC1CC2CC1C1CCCC21 (centres undefined),94.5% (inactive)
17,CC(C)C(=O)c1c(C(C)C)nn2ccccc12,125% (inactive)
18,N[C@@H](Cc1ccc(O)c(I)c1)C(=O)O,121% (inactive)
19,CCOC(=O)c1ncn2c1CN(C)C(=O)c1cc(F)ccc1-2,100% (inactive)
20,N[C@@H](CS(=O)O)C(=O)O,115% (inactive)

row,SMILES,remaining activity
1,CC(=O)S[C@@H]1CC2=CC(=O)CC[C@]2(C)[C@H]2CC[C@@]3(C)[C@@H](CC[C@@]34CCC(=O)O4)[C@H]12,108% (inactive)
2,COc1cc(C(O)CO)ccc1OS(=O)(=O)O (centres undefined),99.3% (inactive)
3,N[C@@H](Cc1cnc[nH]1)C(=O)O,113% (inactive)
4,C[C@H]1C[C@H]2[C@@H]3CCC4=CC(=O)C=C[C@]4(C)[C@@]3(F)[C@@H](O)C[C@]2(C)[C@@]1(O)C(=O)CO,114% (inactive)
5,COCc1nc2c([nH]1)c(=O)n(C)c(=O)n2CC(C)C,112% (inactive)
6,COc1cccc(OC)c1OCCNCC1COc2ccccc2O1 (centres undefined),105% (inactive)
7,CCCCCCCCCCCCCCCCCCOC[C@H](COP(=O)([O-])OCC[N+](C)(C)C)OC,119% (inactive)
8,Nc1nc(SCc2ccc([N+](=O)[O-])cc2)c2ncn([C@@H]3O[C@H](CO)[C@H](O)C3O)c2n1 (some centres undefined),107% (inactive)
9,C[C@]1(C2CCCC2)Cc2cc(OCC(=O)O)c(Cl)c(Cl)c2C1=O,113% (inactive)
10,CNC(=O)[C@H]1O[C@@H](n2cnc3c(NCc4cccc(I)c4)ncnc32)[C@H](O)[C@@H]1O,114% (inactive)
11,COC(=O)c1c(C)[nH]c(C)c1C(=O)c1ccccc1Cc1ccccc1,96.6% (inactive)
12,N=C(N)c1ccc(N)cc1,112% (inactive)
13,COc1ccccc1N1CCN(CCCNc2c(C)c(=O)n(C)c(=O)n2C)CC1,96.4% (inactive)
14,COc1cc2ncnc(Nc3cccc(Cl)c3)c2cc1OC,106% (inactive)
15,COCCOC(=O)C1=C(C)NC(C)=C(C(=O)OC/C=C/c2ccccc2)C1c1cccc([N+](=O)[O-])c1 (centres undefined),99.8% (inactive)
16,CC(C)NCC(O)COc1ccc(CCOCC2CC2)cc1 (centres undefined),123% (inactive)
17,NCCC1CCCC(CCN)N1 (centres undefined),115% (inactive)
18,N[C@@H](Cc1ccc(F)cc1)C(=O)O,95% (inactive)
19,CCCCCCC(=O)OC1CC(C)(C)NC(C)(C)C1,109% (inactive)
